Results on 1 sequence are retold here after PMC7862700, “An all-to-all approach to the identification of sequence-specific readers for epigenetic DNA modifications on cytosine”.

Common to all, as to assay: DAPPL (digital affinity profiling via proximity ligation, sequencing); 10 mM Tris-HCl pH 7.5, 50 mM NaCl, 1 mM DTT, 4% glycerol, room temperature, 30 min; GST-TFs on glutathione beads, 16-mer random dsDNA library, 0.1% formaldehyde crosslink after washing; high values mean tight binding
One experiment deals with T1, FEV (Homo sapiens, UniProt Q99581 1-238).
T1 sequence: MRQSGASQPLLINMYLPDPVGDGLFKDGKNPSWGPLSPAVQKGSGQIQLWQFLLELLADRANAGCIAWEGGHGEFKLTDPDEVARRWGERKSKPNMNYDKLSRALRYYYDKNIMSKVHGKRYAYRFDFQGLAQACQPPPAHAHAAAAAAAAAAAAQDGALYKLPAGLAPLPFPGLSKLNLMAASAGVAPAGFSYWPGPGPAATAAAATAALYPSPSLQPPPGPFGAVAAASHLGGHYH
The conditions noted are these: protein: recombinant; tags: N-terminal GST; dsDNA, one strand shown. In a few lines: (§1)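 Yeast served to express human transcription factors as GST fusions, which were then captured on glutathione beads and labelled with DNA barcodes. Pooled with a tag-only sample, they were incubated with 200 nmole of a 16-mer random double-stranded DNA library for 30 min at room temperature in Tris/NaCl/DTT/glycerol buffer, washed, crosslinked with 0.1% formaldehyde, ligated by proximity, amplified by PCR and sequenced. Dividing each hexamer's read frequency for a factor by its frequency for the tag-only sample gives the binding signal.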

For a further experiment, the target named is ETV5 (Homo sapiens, UniProt P41161 1-510). The conditions noted are these: protein: recombinant; tags: N-terminal GST; dsDNA, one strand shown. The gist of the method:
as §1

The target in the next experiment is HSF1 (Homo sapiens, UniProt Q00613 1-529). The conditions noted are these: protein: recombinant; tags: N-terminal GST; chain copies: 3; dsDNA, one strand shown. The gist of the method: as §1
For another experiment, the target named is T2, SPIC (Homo sapiens, UniProt Q8N5J4 1-248).
T2 sequence: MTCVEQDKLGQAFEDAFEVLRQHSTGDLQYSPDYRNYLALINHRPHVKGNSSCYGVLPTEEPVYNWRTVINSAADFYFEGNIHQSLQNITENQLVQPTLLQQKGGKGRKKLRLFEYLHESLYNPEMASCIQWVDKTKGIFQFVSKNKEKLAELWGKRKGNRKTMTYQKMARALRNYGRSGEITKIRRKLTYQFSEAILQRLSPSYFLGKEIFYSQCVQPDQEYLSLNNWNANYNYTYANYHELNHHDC
The conditions noted are these: protein: recombinant; tags: N-terminal GST; dsDNA, one strand shown. In a few lines:
as §1

The next experiment deals with ELF4 (Homo sapiens, UniProt Q99607 1-663). The following applies: protein: recombinant; tags: N-terminal GST; dsDNA, one strand shown. In a few lines: as §1
The target in the next experiment is T3, ELK4 (Homo sapiens, UniProt P28324-2 1-405).
T3 sequence: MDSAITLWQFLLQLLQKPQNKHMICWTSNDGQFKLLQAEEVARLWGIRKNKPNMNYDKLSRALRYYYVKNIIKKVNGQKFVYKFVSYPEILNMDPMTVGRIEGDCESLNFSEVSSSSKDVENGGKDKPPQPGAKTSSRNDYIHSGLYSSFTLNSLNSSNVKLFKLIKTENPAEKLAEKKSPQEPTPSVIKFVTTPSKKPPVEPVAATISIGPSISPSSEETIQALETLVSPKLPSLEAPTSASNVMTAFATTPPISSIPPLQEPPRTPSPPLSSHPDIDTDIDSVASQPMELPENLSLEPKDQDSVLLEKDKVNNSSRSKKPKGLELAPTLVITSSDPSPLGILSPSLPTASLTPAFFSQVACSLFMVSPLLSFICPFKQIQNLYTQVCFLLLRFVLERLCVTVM
The following applies: protein: recombinant; tags: N-terminal GST; dsDNA, one strand shown. In a few lines:
as §1

A further experiment deals with T4, ETV2 (Homo sapiens, UniProt O00321 1-342).
T4 sequence: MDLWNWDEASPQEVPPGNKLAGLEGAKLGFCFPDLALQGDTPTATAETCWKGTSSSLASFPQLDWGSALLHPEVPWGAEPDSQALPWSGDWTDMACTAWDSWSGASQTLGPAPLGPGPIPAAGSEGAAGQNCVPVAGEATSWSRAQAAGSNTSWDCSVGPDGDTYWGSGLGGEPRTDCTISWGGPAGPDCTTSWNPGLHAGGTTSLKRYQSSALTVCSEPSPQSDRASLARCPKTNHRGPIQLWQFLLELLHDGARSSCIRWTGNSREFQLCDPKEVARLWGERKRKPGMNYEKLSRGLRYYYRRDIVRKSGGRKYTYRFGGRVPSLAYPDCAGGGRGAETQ
The following applies: protein: recombinant; tags: N-terminal GST; dsDNA, one strand shown. The gist of the method:
as §1

A further experiment concerns the target T5, ELF3 (Homo sapiens, UniProt P78545 1-371).
T5 sequence: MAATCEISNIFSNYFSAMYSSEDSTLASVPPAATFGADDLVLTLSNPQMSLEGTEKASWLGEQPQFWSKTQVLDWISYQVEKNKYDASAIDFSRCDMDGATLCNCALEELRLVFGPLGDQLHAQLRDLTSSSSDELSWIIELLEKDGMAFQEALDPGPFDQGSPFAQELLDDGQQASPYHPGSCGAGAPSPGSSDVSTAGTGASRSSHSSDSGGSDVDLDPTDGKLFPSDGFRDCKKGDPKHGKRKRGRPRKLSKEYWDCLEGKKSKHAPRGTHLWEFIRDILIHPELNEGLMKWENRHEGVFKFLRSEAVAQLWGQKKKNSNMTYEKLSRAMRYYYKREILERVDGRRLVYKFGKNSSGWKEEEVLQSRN
The conditions noted are these: protein: recombinant; tags: N-terminal GST; dsDNA, one strand shown. The gist of the method:
as §1

Another experiment has as its target CRX (Homo sapiens, UniProt O43186 1-299). The following applies: protein: recombinant; tags: N-terminal GST; dsDNA, one strand shown. In a few lines:
as §1

The target in another experiment is ETV1 (Homo sapiens, UniProt P50549 1-477). The following applies: protein: recombinant; tags: N-terminal GST; dsDNA, one strand shown. The gist of the method:
as §1

In a further experiment the target is T6, ERF (Homo sapiens, UniProt P50548 1-548).
T6 sequence: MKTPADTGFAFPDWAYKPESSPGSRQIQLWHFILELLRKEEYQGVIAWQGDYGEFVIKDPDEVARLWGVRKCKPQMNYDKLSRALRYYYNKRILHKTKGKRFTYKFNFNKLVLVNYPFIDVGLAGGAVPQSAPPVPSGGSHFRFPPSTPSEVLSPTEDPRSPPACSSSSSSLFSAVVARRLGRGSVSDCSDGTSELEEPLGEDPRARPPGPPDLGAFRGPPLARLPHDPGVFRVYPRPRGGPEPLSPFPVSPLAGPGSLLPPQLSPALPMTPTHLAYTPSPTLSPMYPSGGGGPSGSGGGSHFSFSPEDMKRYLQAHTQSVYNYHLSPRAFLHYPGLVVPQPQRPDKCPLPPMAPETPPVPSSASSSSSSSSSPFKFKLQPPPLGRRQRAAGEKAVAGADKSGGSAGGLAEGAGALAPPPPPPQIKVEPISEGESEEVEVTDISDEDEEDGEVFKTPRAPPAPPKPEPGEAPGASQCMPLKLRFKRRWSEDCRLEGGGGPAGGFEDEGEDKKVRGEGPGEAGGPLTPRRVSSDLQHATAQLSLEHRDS
The conditions noted are these: protein: recombinant; tags: N-terminal GST; dsDNA, one strand shown. In a few lines:
as §1

A further experiment has as its target T7, ETV3L (Homo sapiens, UniProt Q6ZN32 1-361).
T7 sequence: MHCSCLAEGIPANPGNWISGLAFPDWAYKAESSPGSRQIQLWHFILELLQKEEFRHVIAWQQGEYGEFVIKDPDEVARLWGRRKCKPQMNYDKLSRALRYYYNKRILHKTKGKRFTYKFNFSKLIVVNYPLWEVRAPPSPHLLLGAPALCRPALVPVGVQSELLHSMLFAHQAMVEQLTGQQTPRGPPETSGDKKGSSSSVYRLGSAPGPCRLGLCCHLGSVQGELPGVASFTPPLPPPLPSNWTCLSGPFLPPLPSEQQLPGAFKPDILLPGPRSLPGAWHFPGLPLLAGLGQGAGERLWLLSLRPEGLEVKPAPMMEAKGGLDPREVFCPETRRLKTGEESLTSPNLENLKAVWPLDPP
The following applies: protein: recombinant; tags: N-terminal GST; dsDNA, one strand shown. In a few lines: as §1

Another experiment concerns the target T8, ETS2 (Homo sapiens, UniProt P15036 1-469).
T8 sequence: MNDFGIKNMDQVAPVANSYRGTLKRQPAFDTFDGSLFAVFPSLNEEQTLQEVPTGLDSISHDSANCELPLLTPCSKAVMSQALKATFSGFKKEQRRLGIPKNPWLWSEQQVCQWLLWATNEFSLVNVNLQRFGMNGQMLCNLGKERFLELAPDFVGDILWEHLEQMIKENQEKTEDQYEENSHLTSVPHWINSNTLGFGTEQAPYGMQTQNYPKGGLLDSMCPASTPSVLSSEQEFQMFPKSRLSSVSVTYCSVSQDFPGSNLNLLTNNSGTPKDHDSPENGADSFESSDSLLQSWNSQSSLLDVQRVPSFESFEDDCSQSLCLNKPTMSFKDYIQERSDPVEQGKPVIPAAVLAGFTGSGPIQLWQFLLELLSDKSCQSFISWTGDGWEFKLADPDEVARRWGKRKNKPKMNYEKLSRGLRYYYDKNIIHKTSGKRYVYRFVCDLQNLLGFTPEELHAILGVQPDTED
The conditions noted are these: protein: recombinant; tags: N-terminal GST; dsDNA, one strand shown. The gist of the method:
as §1

For a further experiment, the target named is T9, SPDEF (Homo sapiens, UniProt O95238 1-335).
T9 sequence: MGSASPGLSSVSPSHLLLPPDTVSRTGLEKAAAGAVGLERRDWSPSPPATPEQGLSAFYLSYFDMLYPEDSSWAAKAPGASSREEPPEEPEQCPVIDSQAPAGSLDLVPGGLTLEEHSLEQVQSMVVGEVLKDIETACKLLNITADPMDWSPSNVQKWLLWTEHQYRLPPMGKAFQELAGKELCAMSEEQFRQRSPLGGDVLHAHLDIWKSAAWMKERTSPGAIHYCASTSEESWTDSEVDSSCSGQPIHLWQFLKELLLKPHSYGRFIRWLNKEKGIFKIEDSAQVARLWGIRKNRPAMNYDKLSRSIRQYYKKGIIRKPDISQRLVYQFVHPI
The conditions noted are these: protein: recombinant; tags: N-terminal GST; dsDNA, one strand shown. The gist of the method: as §1

A further experiment has as its target T10, ETV7 (Homo sapiens, UniProt Q9Y603 1-341).
T10 sequence: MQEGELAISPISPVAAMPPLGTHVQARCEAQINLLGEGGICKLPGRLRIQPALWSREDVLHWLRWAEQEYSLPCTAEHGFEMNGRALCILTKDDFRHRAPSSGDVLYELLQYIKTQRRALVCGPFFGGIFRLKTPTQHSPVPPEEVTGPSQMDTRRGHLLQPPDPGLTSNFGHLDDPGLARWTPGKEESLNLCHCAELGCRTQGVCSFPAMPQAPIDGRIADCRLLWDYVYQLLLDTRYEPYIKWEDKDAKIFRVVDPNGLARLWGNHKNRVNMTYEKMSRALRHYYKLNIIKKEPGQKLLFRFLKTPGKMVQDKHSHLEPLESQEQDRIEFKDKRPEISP
The following applies: protein: recombinant; tags: N-terminal GST; dsDNA, one strand shown. The gist of the method: as §1

The target in a further experiment is T11, ELF5 (Homo sapiens, UniProt Q9UKW6-2 1-255).
T11 sequence: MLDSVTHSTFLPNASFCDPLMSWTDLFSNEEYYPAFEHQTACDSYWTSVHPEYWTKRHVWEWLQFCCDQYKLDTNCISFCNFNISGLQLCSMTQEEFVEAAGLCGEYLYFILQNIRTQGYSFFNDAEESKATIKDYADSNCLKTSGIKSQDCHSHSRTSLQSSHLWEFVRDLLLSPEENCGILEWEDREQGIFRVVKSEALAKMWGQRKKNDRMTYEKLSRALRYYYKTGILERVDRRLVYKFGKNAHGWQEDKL
The conditions noted are these: protein: recombinant; tags: N-terminal GST; dsDNA, one strand shown. In a few lines:
as §1

For a further experiment, the target named is T12, ETV3 (Homo sapiens, UniProt P41162-2 1-143).
T12 sequence: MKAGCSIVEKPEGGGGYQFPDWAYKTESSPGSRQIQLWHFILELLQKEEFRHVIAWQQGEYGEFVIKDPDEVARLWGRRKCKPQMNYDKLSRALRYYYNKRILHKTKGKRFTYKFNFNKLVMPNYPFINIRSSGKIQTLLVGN
The following applies: protein: recombinant; tags: N-terminal GST; dsDNA, one strand shown. The gist of the method:
as §1

In the next experiment the target is ETV6 (Homo sapiens, UniProt P41212 1-452). The conditions noted are these: protein: recombinant; tags: N-terminal GST; dsDNA, one strand shown. In a few lines:
as §1

Sequence of ETV6 (P41212 whole entry): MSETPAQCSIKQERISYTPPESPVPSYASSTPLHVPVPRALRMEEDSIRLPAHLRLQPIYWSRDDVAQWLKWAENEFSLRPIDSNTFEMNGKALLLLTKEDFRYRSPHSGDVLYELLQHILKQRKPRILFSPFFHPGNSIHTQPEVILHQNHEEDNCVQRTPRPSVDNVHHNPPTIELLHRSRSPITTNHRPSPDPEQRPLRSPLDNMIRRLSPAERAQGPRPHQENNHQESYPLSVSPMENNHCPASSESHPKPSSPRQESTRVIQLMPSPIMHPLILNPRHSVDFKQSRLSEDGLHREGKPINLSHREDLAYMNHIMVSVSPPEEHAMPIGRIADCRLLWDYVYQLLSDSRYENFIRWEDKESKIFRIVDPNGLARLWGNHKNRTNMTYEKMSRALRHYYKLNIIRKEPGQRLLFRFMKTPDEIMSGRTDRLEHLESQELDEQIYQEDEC
Sequence of ETV5 (P41161 whole entry): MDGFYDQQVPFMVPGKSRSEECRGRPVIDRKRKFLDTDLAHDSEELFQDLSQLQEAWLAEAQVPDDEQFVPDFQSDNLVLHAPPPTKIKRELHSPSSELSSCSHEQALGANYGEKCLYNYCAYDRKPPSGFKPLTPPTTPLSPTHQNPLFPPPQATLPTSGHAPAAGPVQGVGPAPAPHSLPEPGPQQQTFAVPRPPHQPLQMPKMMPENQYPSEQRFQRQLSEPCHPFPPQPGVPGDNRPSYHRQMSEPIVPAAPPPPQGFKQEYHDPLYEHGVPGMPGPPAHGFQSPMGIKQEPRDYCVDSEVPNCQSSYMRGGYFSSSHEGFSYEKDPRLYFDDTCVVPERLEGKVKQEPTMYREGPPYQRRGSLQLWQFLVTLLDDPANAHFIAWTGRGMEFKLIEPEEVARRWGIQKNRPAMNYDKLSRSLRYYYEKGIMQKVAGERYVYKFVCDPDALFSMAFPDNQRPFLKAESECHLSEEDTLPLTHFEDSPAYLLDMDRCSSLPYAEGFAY
Sequence of CRX (O43186 whole entry): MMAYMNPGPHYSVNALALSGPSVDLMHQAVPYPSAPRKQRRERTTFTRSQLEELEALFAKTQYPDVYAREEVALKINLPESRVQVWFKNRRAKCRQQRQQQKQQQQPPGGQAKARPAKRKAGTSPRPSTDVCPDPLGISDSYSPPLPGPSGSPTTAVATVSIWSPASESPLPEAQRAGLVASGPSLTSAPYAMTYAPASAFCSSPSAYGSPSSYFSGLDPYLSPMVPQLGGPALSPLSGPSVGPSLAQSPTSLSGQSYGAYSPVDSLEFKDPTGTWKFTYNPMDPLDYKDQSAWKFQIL
Sequence of ELF4 (Q99607 whole entry): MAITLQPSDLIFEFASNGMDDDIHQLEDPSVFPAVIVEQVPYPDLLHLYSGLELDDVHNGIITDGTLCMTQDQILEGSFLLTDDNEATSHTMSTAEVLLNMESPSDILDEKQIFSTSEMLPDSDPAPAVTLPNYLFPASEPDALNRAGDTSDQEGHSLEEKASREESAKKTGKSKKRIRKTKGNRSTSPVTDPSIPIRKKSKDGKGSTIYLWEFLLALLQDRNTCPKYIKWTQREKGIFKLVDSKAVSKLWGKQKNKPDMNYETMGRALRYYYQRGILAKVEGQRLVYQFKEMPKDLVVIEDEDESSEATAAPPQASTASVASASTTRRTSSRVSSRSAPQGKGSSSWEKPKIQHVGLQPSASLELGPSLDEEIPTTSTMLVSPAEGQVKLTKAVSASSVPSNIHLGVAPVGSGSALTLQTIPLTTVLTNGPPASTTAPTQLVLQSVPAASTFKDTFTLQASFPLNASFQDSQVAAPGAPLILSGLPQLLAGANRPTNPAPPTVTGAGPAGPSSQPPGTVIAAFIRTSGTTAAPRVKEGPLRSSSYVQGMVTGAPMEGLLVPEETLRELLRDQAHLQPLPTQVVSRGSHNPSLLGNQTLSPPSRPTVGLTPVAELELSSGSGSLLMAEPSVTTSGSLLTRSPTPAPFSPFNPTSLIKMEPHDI
Sequence of HSF1 (Q00613 whole entry): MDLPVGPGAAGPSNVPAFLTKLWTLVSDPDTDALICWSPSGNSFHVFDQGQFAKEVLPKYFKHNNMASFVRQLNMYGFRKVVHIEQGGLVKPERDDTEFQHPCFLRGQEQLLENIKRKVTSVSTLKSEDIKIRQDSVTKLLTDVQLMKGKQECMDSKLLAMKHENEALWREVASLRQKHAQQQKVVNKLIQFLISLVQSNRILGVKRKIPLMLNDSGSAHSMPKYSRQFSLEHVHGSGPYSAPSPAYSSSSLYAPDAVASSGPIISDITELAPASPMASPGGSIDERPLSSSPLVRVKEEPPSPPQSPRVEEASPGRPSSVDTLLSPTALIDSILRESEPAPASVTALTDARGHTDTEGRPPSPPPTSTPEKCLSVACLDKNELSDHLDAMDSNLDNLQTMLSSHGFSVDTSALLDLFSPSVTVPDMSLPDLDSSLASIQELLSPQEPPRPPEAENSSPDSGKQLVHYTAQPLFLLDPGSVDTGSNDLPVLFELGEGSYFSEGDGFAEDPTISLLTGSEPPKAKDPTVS
Sequence of ETV1 (P50549 whole entry): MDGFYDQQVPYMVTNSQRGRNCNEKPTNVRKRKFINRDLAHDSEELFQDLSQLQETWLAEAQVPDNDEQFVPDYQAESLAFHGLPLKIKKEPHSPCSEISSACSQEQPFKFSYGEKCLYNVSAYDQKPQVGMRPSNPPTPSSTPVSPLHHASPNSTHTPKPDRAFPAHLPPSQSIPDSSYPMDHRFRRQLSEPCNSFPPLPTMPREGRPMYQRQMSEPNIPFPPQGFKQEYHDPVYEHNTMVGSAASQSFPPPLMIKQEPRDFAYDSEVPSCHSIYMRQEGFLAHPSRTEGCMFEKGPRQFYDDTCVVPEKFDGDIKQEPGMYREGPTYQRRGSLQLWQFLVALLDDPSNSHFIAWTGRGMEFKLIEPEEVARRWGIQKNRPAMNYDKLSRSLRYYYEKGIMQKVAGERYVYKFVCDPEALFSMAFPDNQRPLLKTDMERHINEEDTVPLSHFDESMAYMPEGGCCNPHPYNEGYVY

TTATTG: the binding signal with FEV was 1.28 fold enrichment (6-mer frequency, TF over GST control); with ETV5, 1.32 fold enrichment (6-mer frequency, TF over GST control); in the experiment with HSF1 it was 1.71 fold enrichment (6-mer frequency, TF over GST control); with SPIC, 1.29 fold enrichment (6-mer frequency, TF over GST control); with ELF4 it was 1.36 fold enrichment (6-mer frequency, TF over GST control); in the experiment with ELK4, 1.43 fold enrichment (6-mer frequency, TF over GST control). For the same sequence, the binding signal is 1.33 fold enrichment (6-mer frequency, TF over GST control) with ETV2; 1.35 fold enrichment (6-mer frequency, TF over GST control) in the experiment with ELF3; 2.35 fold enrichment (6-mer frequency, TF over GST control) with CRX; 1.24 fold enrichment (6-mer frequency, TF over GST control) with ETV1; 1.37 fold enrichment (6-mer frequency, TF over GST control) with ERF; 1.37 fold enrichment (6-mer frequency, TF over GST control) with ETV3L. Besides, the binding signal is 1.27 fold enrichment (6-mer frequency, TF over GST control) with ETS2; 1.21 fold enrichment (6-mer frequency, TF over GST control) in the experiment with SPDEF; 1.4 fold enrichment (6-mer frequency, TF over GST control) with ETV7; 1.2 fold enrichment (6-mer frequency, TF over GST control) with ELF5; 1.34 fold enrichment (6-mer frequency, TF over GST control) with ETV3; 1.27 fold enrichment (6-mer frequency, TF over GST control) with ETV6.
